The list is not random: actives were taken first. Their share in the collection is about 3.8%.
HSP90 inh: blocks HSP90-mediated luciferase refolding in reticulocyte lysate | Rabbit reticulocyte lysate, luciferase refolding luminescence, 3 h | inhibition, % at 5.6 µM | hit rate 0.91% among 290,000 | AID 1789;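 active = inhibition above the screen-wide mean plus 3 SD, computed separately per campaign, cut at about 16% in these data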;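 note: inhibitors lower the luminescence because luciferase stays unfolded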
Hsp70 act: transcriptional activators of Hsp70. HeLa Hsp70 promoter luciferase reporter, luminescence; scaled: vehicle 0, proteasome-inhibitor control 100%. activation, % at 10 µM. hit rate 0.04% among 200,000;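 active = activation above the mean across all tested compounds plus 3 SD, cutoff set per campaign, cut at about 5.5% in these data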
HSF1 activator: increases HSF-1 driven luciferase reporter signal; NIH3T3-HGL HSF-1 luciferase reporter, MG132, 8 h; 100% = twice DMSO control signal; activation, % at 9 µM; hit rate 1.7% among 300,000; AID 504408;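 active = mean replicate activation of at least 50% with a set share of replicates each reaching 50%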
NALP1 yeast inh: inhibitors of NALP1 inflammasome in yeast. S. cerevisiae NALP1/ASC/caspase-1 growth, X-gal OD620, 72 h. inhibition, % at 10 µM. hit rate 0.61% among 280,000; in the data active = inhibition mostly above about 24%, no sharp cut-off; inactive = mostly below about 32%
pCIP destab: lowers stability of the mouse p/CIP coactivator protein; hit rate 0.01% among 290,000; F442A p/CIP-EGFP cells, EGFP fluorescence, 16 h; AID 1984; decrease of EGFP signal, % at 10 µM; Q05BA5;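 active = EGFP signal decrease of at least 30% at 10 µM or well 3 SD below plate mean, unless failing retest; inactive = the rest, including hits failing retest or dose response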
HSF1 inh: HSF1 inhibition. NIH3T3-HGL HSE-luciferase, MG132-induced, luminescence 8 h; stronger effect = lower value. activity change, negative = inhibition, % at 7.5 µM (by protocol). hit rate 0.77% among 300,000. AID 2098;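 active = more than half of replicate wells show activity change below -50%, luminescence cut by over half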;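 note: luciferase reports HSF-1 transcriptional activity via heat shock element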
A number is an active result; n = inactive; x = no result given.

SMILES	HSP90 inh	Hsp70 act	HSF1 activator	NALP1 yeast inh	pCIP destab	HSF1 inh
COc1ccc(-n2nc(C(=O)NCC(=O)NCc3ccccc3OC)c3ccccc3c2=O)c(OC)c1	n	n	n	n	n	-60
CC1CC(C)CN(C(=O)/C=C/c2ccc([N+](=O)[O-])s2)C1 (stereo not drawn)	n	n	74.9	n	n	n
Cc1[nH]c2ccccc2c1CN1CCN(c2ccccn2)CC1	n	x	81	x	n	n
CCN1/C(=C/c2ccc3cc(C)ccc3[n+]2CC)Sc2ccccc21	n	n	n	123.3	n	n
O=C(COC(=O)c1ccc(Cl)c(S(=O)(=O)N2CCCCC2)c1)NCc1ccco1	n	n	n	n	n	n
O=C(Nc1nc(-c2ccccn2)cs1)c1ccc(S(=O)(=O)N2CCCCC2)cc1	n	x	n	x	n	n
CC(C)(C)c1ccc(/C=N/N2C(=O)CSC2=S)cc1	n	x	n	n	n	-76.8
COCCCN(C(=S)Nc1cc(Cl)cc(Cl)c1)C(C)c1ccccn1 (stereo not drawn)	n	x	n	x	n	n
COc1ccc(CN2CCN(S(=O)(=O)c3ccccc3)CC2)cc1Br	n	n	n	n	n	-61.1
O=S(=O)(c1ccc(Cl)cc1)N1CCC(c2nc3ccccc3[nH]2)CC1	n	x	73	n	n	n
N#CC1=C(N)Oc2c(ccc3ccccc23)C1c1ccsc1 (stereo not drawn)	n	n	65.3	n	n	n
CCOc1ccc(N2C(=O)CC(Cc3cc(C)cc(C)c3)C2=O)cc1 (stereo not drawn)	n	x	n	n	n	n
Cc1ccccc1NC1(C#N)C(=O)Nc2ccccc21 (stereo not drawn)	n	n	n	n	n	n
CC1CCCN(S(=O)(=O)c2ccc3[nH]c4c(c3c2)CCCC4)C1 (stereo not drawn)	n	x	n	n	n	n
c1ccc(-c2nc3c(ccc4ccccc43)[nH]2)nc1	n	n	58	n	n	n
COc1cccc(C2c3c(oc4ccccc4c3=O)C(=O)N2Cc2ccco2)c1 (stereo not drawn)	x	x	59	x	x	n
COC(=O)c1ccsc1NC(=O)CCc1ccccc1	n	x	67	n	n	n
Cc1nc(SCC(=O)Nc2nc3ccccc3s2)c(C#N)c(C)c1C	67.9	n	n	n	n	-92.1
COc1cc(CCC(=O)OCn2nnc3ccccc3c2=O)cc(OC)c1OC	n	n	n	n	n	-81
O=C(O)c1cccc(N2C(=O)CSC2=S)c1	n	x	n	n	n	n
CN1CCN(CCC(=O)Nc2ccc(C3CCCC3)cc2)CC1	n	n	n	n	n	n
O=C(NC(=S)NCc1cccnc1)c1cc2ccccc2o1	n	n	n	n	n	n
Cc1cc(C(=O)Cn2nc(C(=O)O)c3ccccc3c2=O)c(C)n1-c1ccc(F)cc1	16.8	n	n	n	n	n
CC1CCN(CCNC(=O)c2ccc(NC(=O)C3CCCO3)cc2)CC1 (stereo not drawn)	n	n	n	n	n	n
CCOC(=O)N1CCC(N2C(=O)c3ccccc3C2Nc2cc(C(=O)OC)cc(C(=O)OC)c2)CC1 (stereo not drawn)	n	n	n	n	n	-78
SMILES	HSP90 inh	Hsp70 act	HSF1 activator	NALP1 yeast inh	pCIP destab	HSF1 inh
CCn1c(COc2ccccc2C)nnc1SCC(=O)CC(=O)Nc1ccccc1OC	n	n	n	n	n	n
Cc1ccc2c(C)c(C(=O)NCC(C)(C)N3CCOCC3)oc2c1C	n	x	n	n	n	n
COc1ccccc1Nc1nccc(N(C)C)c1C#N	n	n	n	n	n	n
N#CN/C(=N\S(=O)(=O)c1ccccc1)c1ccccc1	n	x	n	n	n	n
COc1cc(/C=N/N2CCN(C3c4ccccc4-c4ccccc43)CC2)cc(OC)c1O	n	n	n	n	n	n
Cc1cc(C(=O)COC(=O)c2ccc(Cl)c(S(N)(=O)=O)c2)c(C)n1CC1CCCO1 (stereo not drawn)	x	x	n	x	x	-56.7
COc1ccccc1C(=O)NCC(=O)NCc1cc(=O)n(C)c(=O)n1C	n	x	n	n	n	n
O=Nc1c(-c2ccccc2)[nH]n(-c2ccccc2)c1=O	n	x	98	n	n	n
Cc1ccc(-n2ncc3c(=O)n(CC(=O)N(C)C)cnc32)cc1C	n	x	n	n	n	n
Cc1cc(C(=O)Cn2nc(C(=O)O)c3ccccc3c2=O)c(C)n1-c1cccc(C(F)(F)F)c1	n	x	n	x	n	n
CCOC(=O)c1nc(SC)n(C)c1C(=O)OCC	n	x	n	n	n	n
CCn1c(O)c(C2=c3ccccc3=NC2=O)c2cc(Br)ccc21	n	n	208.7	n	n	n
C=C1CCC(OC(C)=O)C2(C)CCC3C(C)C(=O)OC3C12O (stereo not drawn)	n	x	n	n	n	n
CC1CCCCC1N(C)C1CCN(C(=O)CNC(=O)/C=C/c2cccc(Cl)c2)CC1 (stereo not drawn)	n	x	n	n	n	n
O=C(c1cc2cc(Cl)ccc2o1)N1CCCC1	n	x	n	35	n	n
Cc1ccc(-c2cnn(-c3cccc(C(F)(F)F)c3)c2N)cc1	n	n	53	n	n	n
CC1=CC(=O)C=C(C)C1=NOS(=O)(=O)c1ccccc1	n	n	n	104	n	n
Cc1ccc(S(C)(=O)=NC(=O)NC(=O)c2c(F)cccc2Cl)cc1 (stereo not drawn)	n	x	n	n	n	n
Cc1ccc(N=CC2=C(O)CC(c3cccc(Cl)c3)CC2=O)cc1 (stereo not drawn)	n	n	n	n	n	n
COc1cc(C(=O)NNC(=O)c2cccn2C)cc(OC)c1OC	x	x	n	x	x	n
O=C1NC(=O)C(Cc2c[nH]c3ccccc23)N1 (stereo not drawn)	n	x	n	n	n	n
COc1ccc(/C=C/C(=O)c2ccc(C)c([N+](=O)[O-])c2)cc1O	n	n	67	n	n	n
Cc1cc([N+](=O)[O-])ccc1NC(=O)c1cccc(NC(=O)C(C)C)c1	n	n	58	n	n	n
NS(=O)(=O)c1ccc(CCNC(=O)c2ccc3c(c2)OCO3)cc1	n	x	n	n	n	n
O=P(O)(CCc1ccccn1)CN1CCCCC1	n	n	n	n	n	n
SMILES	HSP90 inh	Hsp70 act	HSF1 activator	NALP1 yeast inh	pCIP destab	HSF1 inh
CCC(CC)NC(=O)CCCSc1nc2ccccc2[nH]1	n	n	n	n	n	n
CNC(=S)Nc1ccc([N+](=O)[O-])cc1C	n	n	n	n	n	n
CC(=O)N1CC(=O)N=C1SCC(=O)Nc1nc(-c2ccccc2)c(-c2ccccc2)s1	n	n	n	n	n	n
COc1cccc(N2CCN(c3ncnc4c3[nH]c3ccc(F)cc34)CC2C)c1 (stereo not drawn)	n	n	n	n	n	-83.7
O=C(CSCc1ccc(Br)cc1)N1CCCC1	n	n	57.2	n	n	n
O=C(NCc1ccccn1)Nc1cccc(Cl)c1	n	n	55.6	n	n	n

Bioassay records (PubChem)
